From PubChem BioAssay
Shown is part of a subset that was picked to be rich in hits.
RmlCD inh mix = RmlC and RmlD coupled enzyme inhibitors, primary screen, biochemical, 384-well, compound mixtures, retest; inhibition, % at 5.5 µM; actives 0.39% (n = 110,000); RmlC/RmlD coupled enzyme inhibition, 384-well mixture HTS; in the data active = inhibition above about 30%, passing the limit was not always enough
RT RNaseH block = HIV-1 RT RNase H inhibitors, primary screen, biochemical, fluorescence | RT-RNase H RNA/DNA duplex cleavage | inhibition, % at 10 µM | actives 1.9% (n = 65,000) | AID 565, 2006; in the data active = inhibition above about 50%
RmlCD fluor art = counter-screen for RmlC/RmlD inhibitors: fluorescence artifact, dose response, artefact control, biochemical. shares compounds with RmlCD inh mix. RmlC/RmlD assay fluorescence artifact counter-screen. calls only. actives 96% (n = 360). AID 1696, 2009; call rule not given here;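 also: compound alone with no enzyme and no substrates present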
* = called active by the depositor; . = no result shown; + = active, no number.

SMILES	RmlCD inh mix	RT RNaseH block	RmlCD fluor art
Cc1nc2cc(-c3ccccc3)nn2c(C)c1CCC(=O)N1CCN(c2ccccn2)CC1	-13.2	.	.
O=C1N[C@@H](Cc2ccccc2)C(=O)N2[C@H]1C[C@]1(Br)c3ccccc3N(S(=O)(=O)c3ccc(F)cc3)[C@H]21	-12.8	.	.
O=C(c1ccccc1)c1ccc(OCC(O)CN2CCOCC2)cc1 (stereo unspecified)	-250.7	-1.6	.
CCOC(=O)c1cc2c(=O)n3cccc(C)c3nc2n(Cc2ccco2)c1=NC(=O)c1ccccc1	36.2*	.	+
Cc1ccc(-n2c(=O)[nH]c3c(C(N)=O)nc(CC(C)C)nc32)cc1	-9.0	1.4	.
COC(=O)c1ccc(C(=O)Nc2ccc(N)cc2N)cc1	5.0	-3.8	.
CC(=NCCN1CCCCC1)c1c(O)n(Cc2ccccc2)c(=O)[nH]c1=O	-4.8	-7.9	.
CC1CCN(CCCNC(=O)c2coc3nc4ccccc4nc23)CC1	18.6	4.9	.
Cc1c(C)c2cc(Cl)c(O)c(CN3CCCCC3)c2oc1=O	89.8*	-6.6	+
COC(=O)c1c(C#N)c(N)nc2c1CCC2	67.3*	-5.6	+
CC1=CC(c2ccccc2)n2nc(NS(=O)(=O)c3ccc(C)cc3)nc2N1 (stereo unspecified)	53.6*	-5.8	+
CS(=O)(=O)Nc1ccc(C(=O)NCCC2=CCCCC2)cc1	-94.8	-10.0	.
CCOc1nc(NCc2ccco2)nc(Nc2ccc(OC)cc2)n1	-12.2	-27.6	.
COc1ccc(CCn2c(SCC(=O)Nc3cc(C)on3)nc3ccccc3c2=O)cc1OC	.	-0.2	.
CC[C@@H]1CC=C[C@H]2[C@H]1C(=O)N(Cc1ccccc1)[C@H]2c1ccc(OC)c(Cl)c1	-12.1	.	.
CN(C(=O)c1cccnc1)c1nnc(-c2ccccn2)s1	42.5*	-5.1	+
O=c1cc(-c2ccccc2Cl)oc2c(Br)ccc(O)c12	-7.9	.	.
CC(NC(=O)CCC(=O)NC(C)C1COc2ccccc2O1)C1COc2ccccc2O1 (stereo unspecified)	-9.2	-0.6	.
O=[n+]1cc(-c2ccc(F)cc2)n([O-])c2c1CCC2	.	-1.8	.
COCCN=C1Sc2nc3ccc(C)cc3cc2CN1Cc1ccco1	8.9	.	.
O=c1oc2c(CN3CCOCC3)c(O)ccc2c2c1CCC2	99.6*	-5.6	+
COC(=O)c1ccc2c(c1)NC(=O)C(N1CCCC1)S2 (stereo unspecified)	6.8	3.8	.
O=C1C2ON(c3ccccc3)C(c3ccccc3F)C2C(=O)N1c1ccccc1 (stereo unspecified)	-16.0	0.9	.
COC(=O)c1ccc(Oc2c(C)oc3c(CN4CCN(C)CC4)c(O)ccc3c2=O)cc1	40.5*	4.3	+
Nc1c(S(=O)(=O)c2cccs2)c2nc3ccccc3nc2n1CC1CCCO1 (stereo unspecified)	52.8*	-6.2	+
SMILES	RmlCD inh mix	RT RNaseH block	RmlCD fluor art
CC(=O)Nc1sc2c(c1C#N)CCCC2	-32.5	.	.
CC(=O)N1CCc2cc(S(=O)(=O)NC(Cc3ccccc3)C(=O)Nc3cc(C)ccn3)ccc21 (stereo unspecified)	3.0	.	.
Nc1c(S(=O)(=O)c2cccs2)c2nc3ccccc3nc2n1Cc1cccs1	12.8	4.4	.
CC1=C(C#N)C(c2cccnc2)C2=C(CC(C)(C)CC2=O)N1 (stereo unspecified)	58.6*	-3.7	+
CCOC(=O)c1cc(C(=O)OCC)c2ccccn2c1=O	70.7*	.	+
c1csc(-c2nn3c(Cn4nnc5ccccc54)nnc3s2)c1	1.1	-47.6	.
O=C1NC[C@@H](Cc2cccc3ccccc23)N(CCc2cc(C(F)(F)F)cc(C(F)(F)F)c2)C1=O	9.8	.	.
CCCNC(=S)NCCN1CCCCC1	9.5	.	.
CN1C(=O)N(C)C(=O)C(CCc2ccccn2)(CCc2ccccn2)C1=O	8.7	-7.9	.
CCN(CC)Cc1c(O)c(Cl)cc2c(C)c(C)c(=O)oc12	67.9*	.	+
COCCCNC(=O)c1cc2c(=O)n3cccc(C)c3nc2n(C(C)C)c1=N	63.8*	-21.1	+
C=CCNC(=O)c1onc(CSc2cccc(C)c2)c1C(=O)O	-5.4	.	.
Cc1onc(-c2ccccc2)c1C(=O)NCc1cccs1	3.8	.	.
Cc1ccc(NCc2ccccc2O)cc1	-3.7	.	.
COC(=O)/C(=C/Nc1cccc2ccccc12)[N+](=O)[O-]	158.0*	.	+
CC(C)C(OC(=O)c1ccco1)C(=O)NC1CCCCC1 (stereo unspecified)	10.8	-2.3	.
CCCc1cc(=O)oc2c(CN3CCCC3)c(O)ccc12	98.7*	-13.1	+
COc1ccccc1NC(=O)c1cc2ccc(O)cc2o/c1=N\O	-3.2	-12.3	.
C=CCn1c(=N)c(C#N)cc2c(=O)n3ccccc3nc21	16.1	.	.
Cc1cc(C)c(C#N)c(SCC(=O)CC(=O)OC(C)C)n1	55.5*	-0.6	+
CCOC(=O)c1sc(=S)n(-c2ccccc2)c1N	-4.6	.	.
